High-throughput results: PubChem BioAssay, National Center for Advancing Translational Sciences (NCATS)
Only some compounds are listed: those with a hit (about 16% of all), similar ones and a draw of the others.
uPA generation – qHTS for Inhibitors of Cell Surface uPA Generation; cell surface uPA generation assay, qHTS; Potency, µM (highest dose often 38.3 µM), hits mostly inhibitors; 0.31% of 330,000 active; AID 540303, 2011; active = well fitted inhibition curve with a large enough effect; inconclusive = small, poorly fitted or top-dose-only effect; inactive = no such curve, though single readings can be large or run the other way; tested in mouse RAW 264.7 cells; note: nearly all actives have a fitted effect of over 55% in size
miR-21 reporter – qHTS Assay for Modulators of miRNAs and/orActivators of miR-21; 340,000 tested, under 10 active; Potency, µM (highest dose often 38.3 µM), usual class: activators; HeLa miR-21 FLuc reporter, luciferase, 48 h;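 note: miR-21 action dims this reporter so a rising signal means less miR-21 action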
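HeLa miR-21-FLuc reporter line, endogenous miR-21; 2000 cells/well in DMEM/10% FBS; compound titration up to ~40uM final, 48 h, 37 degree Celsius; luciferase detection reagent, 15 min lysis, CCD luminescence.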
TDP1 inh – qHTS Assay for Inhibitors of Tyrosyl-DNA Phosphodiesterase (TDP1); Tyrosyl-DNA phosphodiesterase 1 (Homo sapiens), Q9NUW8; recombinant TDP1, AlphaScreen DNA substrate cleavage; Potency, µM (titrated, usually from 130 µM), most hits filed as inhibitors; 0.28% of 350,000 active; note: nearly all actives have a fitted effect of over 40% in size
Target sequence (Q9NUW8 whole entry, looked up): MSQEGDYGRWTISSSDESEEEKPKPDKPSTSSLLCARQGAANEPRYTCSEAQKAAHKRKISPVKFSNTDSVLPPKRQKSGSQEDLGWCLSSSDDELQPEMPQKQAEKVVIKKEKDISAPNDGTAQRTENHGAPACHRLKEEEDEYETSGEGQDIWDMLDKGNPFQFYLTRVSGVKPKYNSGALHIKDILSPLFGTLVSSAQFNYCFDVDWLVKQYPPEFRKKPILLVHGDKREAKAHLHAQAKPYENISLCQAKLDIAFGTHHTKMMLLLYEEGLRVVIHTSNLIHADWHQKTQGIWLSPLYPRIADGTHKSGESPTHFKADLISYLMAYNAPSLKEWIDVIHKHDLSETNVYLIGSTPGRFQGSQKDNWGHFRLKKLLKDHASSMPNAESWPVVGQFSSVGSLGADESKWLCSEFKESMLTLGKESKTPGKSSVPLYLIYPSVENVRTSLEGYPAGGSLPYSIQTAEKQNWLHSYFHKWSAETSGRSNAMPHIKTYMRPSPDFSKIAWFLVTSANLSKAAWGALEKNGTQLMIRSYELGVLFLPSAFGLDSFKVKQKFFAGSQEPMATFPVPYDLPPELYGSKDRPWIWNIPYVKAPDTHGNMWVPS
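Steps: enzyme plus compound, 15 min RT; add biotin/phosphotyrosine-FITC oligonucleotide (15 nM final), react 5 min; add donor/acceptor beads (10 ug/ml final), 10 min; read AlphaScreen. Tdp1 at 1 nM final.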
DT40 TDP1 no CPT – qHTS for Inhibitors of human tyrosyl-DNA phosphodiesterase 1 (TDP1): qHTS in cells in absence of CPT; DT40 Tdp1-/- hTDP1 cells, no CPT, ATP luminescence, 48 h; Potency, µM (titrated, usually from 46.2 µM), usual class: inhibitors; 15% of 420,000 active; AID 686978, 2013; note: nearly all actives have a fitted effect of over 55% in size
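Chicken DT40 Tdp1-/- cells complemented with human TDP1, screened without camptothecin (DMSO vehicle only), 400 cells/well. Compounds pin-transferred, cells incubated at 37 °C for at least 48 hr. Growth read as ATP-dependent luminescence (CellTiter-Glo, 30 min at RT).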
TDP1 cell CPT – qHTS for Inhibitors of human tyrosyl-DNA phosphodiesterase 1 (TDP1): qHTS in cells in presence of CPT | chicken DT40 Tdp1-/-;hTDP1 cells + 20 nM CPT, ATP luminescence, 48 h | Potency, µM (top dose mostly 46.2 µM), actives largely listed as inhibitors | 12% of 420,000 active; note: nearly all actives have a fitted effect of over 55% in size
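Chicken DT40 Tdp1-/- cells complemented with human TDP1, 400 cells/well, exposed to compounds plus 20 nM camptothecin for at least 48 h at 37 C; viability read as ATP content by CellTiter-Glo luminescence.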
Large screens that a line does not name were inactive. Unless noted, calls come from the whole dose curve; as a rule, active = well fitted curve in the direction sought with a large enough effect; inconclusive = small, poorly fitted or top-dose-only effect, or another doubt; inactive = no such curve, though single readings can be large; an effect the other way counts as inactive or inconclusive.

CC(=O)Nc1ccc2c(c1)C(C)(C)C(C)N2C (configuration not stated)	DT40 TDP1 no CPT inconclusive, TDP1 cell CPT 16µM
COc1ccccc1C(=O)Oc1cc(N)n(S(=O)(=O)c2ccccc2)n1	none
CC1CCCN(CCOCCOc2ccc(Br)cc2Cl)C1 (configuration not stated)	DT40 TDP1 no CPT 18µM, TDP1 cell CPT 18µM
CS(=O)(=O)N1CCC(C(=O)NCc2ccc(Cl)cc2)CC1	none
COc1ccccc1CC(=O)N1CCCC(CCC(=O)NCc2ccccc2F)C1 (configuration not stated)	TDP1 cell CPT inconclusive (no result: TDP1 inh)
Cc1ccc(Cn2c(C(C)Nc3nc(-c4ccc(F)cc4)cs3)nc3cc(C(F)(F)F)ccc32)cc1 (configuration not stated)	DT40 TDP1 no CPT inconclusive, TDP1 cell CPT 21µM (no result: miR-21 reporter, TDP1 inh)
O=c1c(-c2nnc(SCc3ccc(Cl)c(Cl)c3)o2)cccn1Cc1ccccc1	DT40 TDP1 no CPT 21µM, TDP1 cell CPT inconclusive
CCC(=O)N1c2ccc(S(=O)(=O)N(CCO)Cc3ccccc3)cc2CC1C (configuration not stated)	TDP1 cell CPT inconclusive
O=C(NC1CCCCC1)N1CCN(c2ccccc2)CC1	none
CCC(=O)N1CCc2cc(S(=O)(=O)N3CCN(c4ccccc4)CC3)ccc21	none
S=c1[nH]cnc2scc(-c3ccc(Br)cc3)c12	DT40 TDP1 no CPT 5.8µM, TDP1 cell CPT inconclusive
COc1ccc(-c2csc(NC(=S)NC(=O)/C=C/c3ccco3)n2)cc1Br	DT40 TDP1 no CPT 3.66µM, TDP1 cell CPT 1.84µM
CCCN1C(=O)C(O)(C2CC(=O)CC(C)(C)O2)c2ccccc21 (configuration not stated)	DT40 TDP1 no CPT 5.8µM, TDP1 cell CPT 5.8µM
CCCNC(=O)c1ccc(N2CCC3(CC2)CC(c2ccccc2)=NO3)c(NC(=O)c2cccc(C)c2)c1	DT40 TDP1 no CPT inconclusive, TDP1 cell CPT 8.2µM (no result: TDP1 inh)
CCN1C(=O)C(O)(C2COC(C)(C)CC2=O)c2cc(Br)ccc21 (configuration not stated)	uPA generation inconclusive, miR-21 reporter inconclusive, DT40 TDP1 no CPT 1.16µM, TDP1 cell CPT 1.3µM
N#CCc1c(C#N)c(N)nc(N2CCN(Cc3ccc4c(c3)OCO4)CC2)c1C#N	DT40 TDP1 no CPT 11.6µM, TDP1 cell CPT inconclusive
COc1ccccc1NC(=O)CN(C)S(=O)(=O)c1ccc(F)cc1	none
CCc1cccc2c(C(=O)COC(=O)/C=C/c3ccc(O)c(OC)c3)c[nH]c12	DT40 TDP1 no CPT 18µM, TDP1 cell CPT inconclusive
O=S(=O)(NCC(c1cccnc1)N1CCN(c2ccc(F)cc2)CC1)c1cccs1 (configuration not stated)	DT40 TDP1 no CPT inconclusive, TDP1 cell CPT inconclusive
COc1ccc(C(=O)Nc2cccc(/C=C/c3nc4ccccc4c(=O)[nH]3)c2)cc1	DT40 TDP1 no CPT 6.51µM, TDP1 cell CPT 9.2µM
Cc1cccc(NC(=O)c2nc[nH]c2C(=O)NC[C@@H](C)O)c1	none (no result: uPA generation, miR-21 reporter, TDP1 inh)
Cc1ccc(S(=O)(=O)NCC(=O)OC(C)C(=O)NC(=O)NC2CCCCC2)cc1C (configuration not stated)	none (no result: miR-21 reporter)
COc1ccc(-n2nnnc2C2CCN(S(=O)(=O)c3ccc(C)cc3)CC2)cc1	TDP1 cell CPT 13µM (no result: uPA generation)
CCOC(=O)CNC(=O)N1CCc2ccc(NC(=O)c3ccccc3Cl)cc2C1	uPA generation inconclusive, DT40 TDP1 no CPT 8.2µM, TDP1 cell CPT 18.4µM (no result: TDP1 inh)
O=C(O)c1ccc(-c2ccc(-c3ccccc3)cc2)o1	none (no result: uPA generation, miR-21 reporter, DT40 TDP1 no CPT, TDP1 cell CPT)
C=CCN1c2ccccc2[C@]23C[C@@H](C(=O)OC)N(C(=O)c4ccc(Br)cc4)C2=NC(C(=O)OC)=C(C(=O)OC)[C@H]13	uPA generation 5.6µM, DT40 TDP1 no CPT inconclusive, TDP1 cell CPT inconclusive
C[C@H](CO)N1C[C@H](C)[C@@H](CN(C)S(=O)(=O)c2ccccc2)Oc2c(NC(=O)Cc3ccccc3)cccc2C1=O	DT40 TDP1 no CPT inconclusive (no result: miR-21 reporter)
COc1ccc(NC(=O)C2CCN(S(=O)(=O)c3cccc(-c4noc(C)n4)c3)CC2)cc1OC	DT40 TDP1 no CPT 20.6µM, TDP1 cell CPT inconclusive (no result: uPA generation)
Cc1cccc(NC(=O)CN2C(=O)S/C(=C\c3cc(C)n(C)c3C)C2=O)c1	DT40 TDP1 no CPT 18µM
CC(=O)Nc1cccc(-c2ccnc3c2CC(C)(C(=O)NCCC(F)(F)F)O3)c1 (configuration not stated)	DT40 TDP1 no CPT 4.1µM, TDP1 cell CPT 3.7µM (no result: uPA generation, miR-21 reporter, TDP1 inh)
Cc1nc(Nc2nc3ccccc3o2)nc2c1CCC2	DT40 TDP1 no CPT 21µM, TDP1 cell CPT inconclusive
COc1ccc(Br)cc1CN1CCN(C(=O)c2ccc(F)cc2)CC1	DT40 TDP1 no CPT 21µM, TDP1 cell CPT inconclusive
Cc1ccc(NC(=O)c2ccco2)c(NC(=O)COc2ccccc2)c1	none (no result: TDP1 inh)
CCCCOc1c(Cl)cc(C(=O)N(C)CC(=O)Nc2ccc(N3CCOCC3)cc2)cc1OCC	DT40 TDP1 no CPT inconclusive, TDP1 cell CPT inconclusive
COc1ccccc1C(=O)Nc1cccc(OCc2cc(=O)n3c(C)csc3n2)c1	DT40 TDP1 no CPT 23.1µM, TDP1 cell CPT 16.4µM (no result: uPA generation)
COc1ccccc1/C=C/CN1CCCC(CCC(=O)NCc2ccccc2F)C1 (configuration not stated)	DT40 TDP1 no CPT 21µM, TDP1 cell CPT 18µM
CCOC(=O)c1cccc(NC(=O)c2ccc3c(Cl)c4c(nc3c2)CCC4)c1	DT40 TDP1 no CPT 29µM, TDP1 cell CPT inconclusive (no result: uPA generation)
O=C(c1c(F)cccc1F)N1CCN(c2ccccc2F)CC1	none
CCOC(=O)N1CCC(NC(=O)C(Cc2ccccc2)NC(=O)c2ccco2)CC1 (configuration not stated)	none
Cn1c(SCc2nc3ccccc3[nH]2)nnc1-c1cnccn1	none
CCCC(C)C(=O)Nc1nc(C)c(-c2csc(Nc3cc(OC)ccc3OC)n2)s1 (configuration not stated)	DT40 TDP1 no CPT 6.5µM, TDP1 cell CPT 4.6µM
CCOC(=O)c1ccc(N2C(=O)Cc3cc(OCC)c(OCC)cc3C2c2ccccc2)cc1 (configuration not stated)	DT40 TDP1 no CPT 13µM, TDP1 cell CPT 14.6µM (no result: uPA generation, TDP1 inh)
CCc1c(-c2ccccc2)ncn1Cc1cccc(-c2ccccc2)c1	DT40 TDP1 no CPT 8.2µM, TDP1 cell CPT 8.2µM (no result: uPA generation, miR-21 reporter, TDP1 inh)
